Source: PubChem BioAssay (National Center for Advancing Translational Sciences (NCATS))
In the library only some 19% were active in any assay of this set; here they are far more common.
IL1B secr inh = qHTS for Inhibitors of Inflammasome Signaling: IL-1-beta AlphaLISA Primary Screen; actives 4.7% (n = 360,000); activity change, % at 57.5 µM; THP-1 LPS/ATP IL-1B secretion, AlphaLISA, 16 h; stronger effect = lower value; AID 743279, 2014; in the data active means activity change below about -50%; inconclusive means mostly about -30% to -49%; further: on the % scale 0 is the no-effect control and ±100 the full control effect
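THP-1 cells pretreated 1 hr with compounds (up to 57.5 uM final), then stimulated with LPS (250 ng/mL final) plus ATP (1.25 mM final); secreted IL-1B measured by AlphaLISA after 16 hr, decreased signal indicating inhibition.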
HepG2 tox = qHTS for Inhibitors of TGF-b: Cytotox Counterscreen | HepG2 CAGA-GFP viability, ATP luminescence, 18 h | Potency, µM (highest dose often 46.1 µM), inactives show at the highest dose activity change, negative = cytotoxicity, hits mostly cytotoxic | actives 0.76% (n = 410,000); further: potency means the concentration at half of the fitted maximal effect
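HepG2 CAGA-GFP cells (1000/well, DMEM with 1% FBS) received compound, then TGF-beta at 500 pg/mL final, and were incubated 18 hours at 37 degrees C. Viability was read by CellTiter-Glo luminescence. Media-only wells were set as complete cell-killing and DMSO as no toxicity.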
TGFb inhibitor = qHTS for Inhibitors of TGF-b. HepG2 CAGA-GFP TGF-b/SMAD3 reporter, GFP fluorescence, 18 h; TGF-beta stimulated, 500 pg/mL final. Potency, µM (highest dose often 46.1 µM), for inactives: top-dose activity, negative = inhibition, usual class: inhibitors. actives 1.2% (n = 410,000); further: potency means the concentration at half of the fitted maximal effect; on the % scale 0 is the no-effect control and ±100 the full control effect; nearly all actives have a fitted effect of over 65% in size
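TGF-beta reporter screen: HEPG2 CAGA-GFP, 1% FBS, 500 pg/mL TGF-beta final, 18 h; per-cell GFP summed per well; curves fitted and categorized by class.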
TDP1 cell CPT = qHTS for Inhibitors of human tyrosyl-DNA phosphodiesterase 1 (TDP1): qHTS in cells in presence of CPT | chicken DT40 Tdp1-/-;hTDP1 cells + 20 nM CPT, ATP luminescence, 48 h | Potency, µM (top dose mostly 46.2 µM), for the others: at the highest dose activity change, negative = growth inhibition, hits mostly inhibitors | actives 12% (n = 420,000); further: potency means the concentration at half of the fitted maximal effect; on the % scale 0 is the no-effect control and ±100 the full control effect; nearly all actives have a fitted effect of over 55% in size
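Chicken DT40 Tdp1-/- cells complemented with human TDP1, 400 cells/well, exposed to compounds plus 20 nM camptothecin for at least 48 h at 37 C; viability read as ATP content by CellTiter-Glo luminescence.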
TDP1 cell noCPT = qHTS for Inhibitors of human tyrosyl-DNA phosphodiesterase 1 (TDP1): qHTS in cells in absence of CPT; DT40 Tdp1-/- hTDP1 cells, no CPT, ATP luminescence, 48 h; Potency, µM (doses to about 46.2 µM), for inactives: at the highest dose activity change, negative = growth inhibition, actives largely listed as inhibitors; actives 15% (n = 420,000); further: potency means the concentration at half of the fitted maximal effect; on the % scale 0 is the no-effect control and ±100 the full control effect; nearly all actives have a fitted effect of over 55% in size
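DT40 Tdp1-/-;hTDP1 cells, no CPT (DMSO vehicle only), 400 cells/well; compounds pin-transferred; ≥48 hr, 37 °C; CellTiter-Glo 30 min RT dark, luminescence read.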
TDP1 block = qHTS Assay for Inhibitors of Tyrosyl-DNA Phosphodiesterase (TDP1); Tyrosyl-DNA phosphodiesterase 1 (Homo sapiens), Q9NUW8; recombinant TDP1, AlphaScreen DNA substrate cleavage; Potency, µM (doses to about 130 µM), for the others: at the top dose activity change, negative = inhibition, hits mostly inhibitors; actives 0.28% (n = 350,000); AID 485290, 2010; further: potency means the concentration at half of the fitted maximal effect; on the % scale 0 is the no-effect control and ±100 the full control effect; nearly all actives have a fitted effect of over 40% in size
Target sequence (Q9NUW8 whole entry, looked up): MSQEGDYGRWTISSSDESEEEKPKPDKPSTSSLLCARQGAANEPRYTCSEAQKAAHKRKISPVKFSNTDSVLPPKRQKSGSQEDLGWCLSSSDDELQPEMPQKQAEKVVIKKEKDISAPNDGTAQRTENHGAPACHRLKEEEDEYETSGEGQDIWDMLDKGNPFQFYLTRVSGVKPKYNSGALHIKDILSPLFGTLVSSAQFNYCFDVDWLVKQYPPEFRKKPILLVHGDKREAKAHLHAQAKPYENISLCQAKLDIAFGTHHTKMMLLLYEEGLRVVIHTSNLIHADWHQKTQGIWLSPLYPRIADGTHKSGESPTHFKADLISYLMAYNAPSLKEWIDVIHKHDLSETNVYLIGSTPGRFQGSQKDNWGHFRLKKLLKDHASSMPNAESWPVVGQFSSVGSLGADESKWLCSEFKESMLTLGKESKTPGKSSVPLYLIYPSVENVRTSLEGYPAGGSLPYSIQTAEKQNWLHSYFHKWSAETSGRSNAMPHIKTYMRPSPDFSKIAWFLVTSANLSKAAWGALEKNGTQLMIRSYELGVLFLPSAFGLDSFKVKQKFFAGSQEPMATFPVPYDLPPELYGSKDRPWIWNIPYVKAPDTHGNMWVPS
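Compounds were preincubated with Tdp1 (1 nM final) for 15 min at room temperature before substrate (15 nM final) started a 5 min reaction; beads (10 ug/ml final) were then added for 10 min before AlphaScreen detection.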
* = called active by the depositor; i = inactive; ? = inconclusive; . = no result shown; [ ] = dose if it differs, or a comment. Unless noted, the call rests on the fitted dose curve; in most records, active means well fitted curve in the direction sought with a large enough effect; inconclusive means small, poorly fitted or top-dose-only effect, or another doubt; inactive means no such curve, though single readings can be large; an effect the other way counts as inactive or inconclusive.

SMILES	IL1B secr inh	HepG2 tox	TGFb inhibitor	TDP1 cell CPT	TDP1 cell noCPT	TDP1 block
Cc1cccc(-c2cc3nc(C)c(C)c(NCCCn4ccnc4)n3n2)c1	.	-35%	?	?	15µM*	.
CCCCC(=O)O[C@]1(C(=O)CO)CC[C@H]2[C@@H]3CCC4=CC(=O)CC[C@]4(C)[C@H]3[C@@H](O)C[C@@]21C	-68*	-27%	-2%	?	?	5%
CCOc1ccc2nc(SCC(=O)N3CCCc4ccccc43)sc2c1	31	-42%	5%	?	?	-4%
CCOC(=O)c1ccccc1NS(=O)(=O)c1ccc(N2CCCCS2(=O)=O)cc1	.	3%	-46%	23µM*	16µM*	4%
CN1CCN(C(=S)Nc2ccc(Cl)cc2)CC1	1	2%	-8%	-20%	12%	0%
CN1CCc2nc(SCC(=O)Nc3ccc(OC(F)(F)F)cc3)c(C#N)c(-c3cccs3)c2C1	-25	-6%	-26%	15µM*	23µM*	3%
COc1cccc2cc(C(=O)Nc3ccccc3C)/c(=N/O)oc12	21	-38%	?	16µM*	16µM*	.
O=C(CCS(=O)(=O)c1nc(-c2ccc3c(c2)OCO3)cc(C(F)(F)F)n1)Nc1ccc(F)c(Cl)c1	.	13µM*	20µM*	2.6µM*	5.8µM*	6%
COC(=O)c1ccc(C(NC(=O)OCc2ccccc2)/C(=C/[C@@H](C)C(=O)NCCF)c2cccnc2)cc1 (some centres undefined)	.	.	.	.	.	5%
COc1ccc(CN2C(=O)C(CC(=O)NCCc3ccccn3)CC(C(=O)N3CCOCC3)=C2C)cc1 (centres undefined)	-14	-31%	-2%	0%	1%	.
COc1ccc(OCC2CC3C(CCC(C)C3c3ccc(Br)cc3)C(=O)O2)cc1 (centres undefined)	.	.	.	.	.	6%[21 µM]
Cc1ccc(C(C(=O)NC2CCCCC2)N(C(=O)Cc2c[nH]c3ccccc23)c2ccccc2C)o1 (centres undefined)	21	-1%	4%	26µM*	21µM*	2%
O=C(COc1ccccc1F)Nc1ccc(OCc2cc(=O)n3ccccc3n2)cc1	.	-20%	-29%	2%	-10%	5%
CCCCn1c(=O)n(C)c(=O)c2c(C(F)(F)F)cc(-c3ccncc3)nc21	26	-1%	6%	18µM*	11µM*	4%
CCCCCn1c(=O)[nH]c2cc(C(=O)N3CCN(c4cccc(C)c4)C(C)C3)ccc2c1=O (centres undefined)	.	-19%	?	21µM*	9.2µM*	0%
CCCC(=O)OC1(C(=O)CO)CCC2C3CCC4=CC(=O)CCC4(C)C3C(O)CC21C (centres undefined)	.	.	.	.	.	6%
Cc1ccc(NC(=O)c2ccc(Cl)c(S(=O)(=O)N3CCc4ccccc43)c2)nc1	-16	-9%	-25%	?	26µM*	.
Cn1c(=O)c2c(nc(CN3CCN(C(=O)c4ccco4)CC3)n2CCCc2ccccc2)n(C)c1=O	10	-18%	-21%	?	21µM*	-1%
COC(=O)c1ccc(Cl)c(NS(=O)(=O)c2ccc3c(c2)OCCO3)c1	3	-5%	-8%	5.2µM*	4.1µM*	2%
Cc1cccc(OCC(=O)Nc2ccc3c4c(cccc24)CC3)c1C	33	-14%	1%	12µM*	8.2µM*	3%
CCCCc1ccc(NC(=O)COC(=O)c2ccc3ncsc3c2)cc1	13	-4%	2%	-6%	-17%	.
CCOc1cccc2sc(N(CCCN(C)C)C(=O)Cc3ccccc3)nc12	-26	-9%	-1%	-3%	22%	6%
COc1ccc(S(=O)(=O)Nc2ccc3c(c2)CCC3)cc1	-187*	-31%	11µM*	?	?	3%
COc1ccc([N+](=O)[O-])cc1NC(=O)COC(=O)c1ccccn1	12	-1%	0%	-4%	-17%	6%
COc1ccc(N2CC(NC(=O)C3CCCCC3)CC2=O)cc1OC (centres undefined)	.	-2%	-9%	-17%	11%	-5%
SMILES	IL1B secr inh	HepG2 tox	TGFb inhibitor	TDP1 cell CPT	TDP1 cell noCPT	TDP1 block
COc1ccc(-c2[nH]ncc2C(=O)NCc2cccc(F)c2)cc1	.	-4%	.	0%	-14%	3%
COc1ccc(CNC(=O)c2cnc3sc(N4CCCC4)nn3c2=O)c(OC)c1	.	7%	8%	-3%	-17%	6%
Cc1nc2c(C)cccc2cc1C(=O)N/N=C/c1cccnc1	-67*	-28%	12%	5.2µM*	6.5µM*	3%
CCN(C(=O)CSc1ncccc1C(=O)OC(C)C)c1cccc(C)c1	-20	-30%	-21%	21µM*	?	-4%
C#CCn1cc(/C=N/Nc2nc3ccccc3[nH]2)c2ccccc21	-92*	-5%	?	?	?	-2%
CC(=O)c1ccc(N2Cc3ccccc3C2=NC(=O)c2cccs2)cc1	-2	-26%	6%	?	?	3%
NC1=NC[C@@H](Cc2ccc(O)cc2)N1CCc1cc(C(F)(F)F)cc(C(F)(F)F)c1	?	-11%	10%	?	21µM*	4%
COc1ccc(CCNC(=O)c2cc(-c3ccccc3O)n[nH]2)cc1OC	10	0%	-14%	-2%	12%	7%
O=S1(=O)OC(c2ccc(O)cc2)(c2ccc(O)cc2)c2ccccc21	.	.	.	5%	0%	11%
CCc1ccc(C(O)(c2ccccc2OC)C(CN2CCOCC2)c2ccccc2)cc1 (centres undefined)	37	-7%	?	?	?	7%
O=c1[nH]c(=S)[nH]c2n[nH]nc12	.	-12%	-1%	12%	4%	.
